Data reported in ChEMBL document CHEMBL1201862, “PubChem BioAssay data set” (2004).
Hit rate of the full screen: of about 400,000 compounds, about 2,100 (0.53%) were called active. About 14% were inconclusive and are not listed. The rule behind the calls is not given here. Shown is part of a subset that was picked to be rich in actives.

Molecular target: Ataxin-2 (Homo sapiens) (UniProt Q99700)
Test: qHTS for Inhibitors of ATXN expression.
Assay type: functional

Sequence of Ataxin-2 (Homo sapiens) (Q99700 whole entry): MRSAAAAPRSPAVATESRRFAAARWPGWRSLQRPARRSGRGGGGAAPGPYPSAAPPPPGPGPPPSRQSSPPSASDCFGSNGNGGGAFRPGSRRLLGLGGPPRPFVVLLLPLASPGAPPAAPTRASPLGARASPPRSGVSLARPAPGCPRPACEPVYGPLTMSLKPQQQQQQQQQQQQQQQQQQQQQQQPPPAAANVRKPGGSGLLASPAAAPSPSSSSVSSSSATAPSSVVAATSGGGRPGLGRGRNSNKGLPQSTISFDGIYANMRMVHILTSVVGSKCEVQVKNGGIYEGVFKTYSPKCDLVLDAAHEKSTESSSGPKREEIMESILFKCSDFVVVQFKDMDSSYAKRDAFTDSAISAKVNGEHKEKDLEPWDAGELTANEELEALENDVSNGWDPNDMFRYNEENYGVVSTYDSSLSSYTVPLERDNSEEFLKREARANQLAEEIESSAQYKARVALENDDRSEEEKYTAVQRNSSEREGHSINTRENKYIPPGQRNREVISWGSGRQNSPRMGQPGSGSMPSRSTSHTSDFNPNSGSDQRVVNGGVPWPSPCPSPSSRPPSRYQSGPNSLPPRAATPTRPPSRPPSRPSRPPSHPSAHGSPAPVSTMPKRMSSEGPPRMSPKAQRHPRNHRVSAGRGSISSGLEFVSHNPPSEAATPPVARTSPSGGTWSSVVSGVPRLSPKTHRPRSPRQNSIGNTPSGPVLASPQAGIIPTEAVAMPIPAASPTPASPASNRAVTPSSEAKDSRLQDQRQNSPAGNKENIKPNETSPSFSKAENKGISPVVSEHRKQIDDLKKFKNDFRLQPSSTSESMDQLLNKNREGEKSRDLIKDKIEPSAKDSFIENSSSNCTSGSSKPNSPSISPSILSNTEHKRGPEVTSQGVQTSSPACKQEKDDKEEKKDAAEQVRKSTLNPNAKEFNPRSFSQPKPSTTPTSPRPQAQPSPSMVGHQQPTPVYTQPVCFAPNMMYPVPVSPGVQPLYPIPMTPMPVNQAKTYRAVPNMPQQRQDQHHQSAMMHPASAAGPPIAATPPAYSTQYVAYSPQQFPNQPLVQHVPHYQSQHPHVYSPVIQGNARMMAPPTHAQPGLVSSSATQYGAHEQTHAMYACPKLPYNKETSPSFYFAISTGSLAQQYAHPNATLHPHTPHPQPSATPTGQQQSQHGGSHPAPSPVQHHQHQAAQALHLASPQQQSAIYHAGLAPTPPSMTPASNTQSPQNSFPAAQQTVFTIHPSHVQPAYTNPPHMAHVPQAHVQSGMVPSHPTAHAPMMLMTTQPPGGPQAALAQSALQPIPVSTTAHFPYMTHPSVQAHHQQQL

Structure (SMILES) | Potency
O=C(O)c1cc(-c2ccc(/C=C3\NC(=O)N(c4ccc(Cl)cc4)C3=O)o2)ccc1Cl | inactive
N=c1c(C(=O)NCC2CCCO2)cc2c(=O)n3ccccc3nc2n1C1CCCCC1 (stereo not drawn) | inactive
COc1ccc(NC(=O)N(C)[C@H]2C[C@H]3c4[nH]c5ccc(-c6ccc(OC)cc6)cc5c4CCN3C[C@H]2[C@H](C)O)cc1 | 25.1 µM (active)
CC(C)C[C@@H](CN1CCC[C@@H]1CN1C(=O)C(=O)NC[C@@H]1Cc1ccccc1)N1C[C@H](Cc2ccc(O)cc2)N(CC2CCCCCC2)C(=O)C1=O | 28.2 µM (active)
O=C(Cn1ncc(Cl)c(Cl)c1=O)c1ccc2c(c1)OCCO2 | 42.3 µM (active)
COc1cc2c(cc1N/C=C(\C#N)c1nc(-c3ccccc3)cs1)oc1ccccc12 | inactive
O=[N+]([O-])c1cc2c(cc1/C=N/n1cnnc1)OCO2 | inactive
Cc1nc(N/N=C/c2cccc([N+](=O)[O-])c2)cc(N2CCCCC2)n1 | inactive
CCn1nc(-c2ccccc2)c2nc3ccccc3nc21 | inactive
COc1cc(/C=C2\SC(=S)N(NC(=O)c3ccc(O)cc3)C2=O)ccc1O | 12.6 µM (active)
CC1CCC(NC(=O)CN2C(=O)C3CC=CCC3C2=O)CC1 (stereo not drawn) | inactive
O=S(=O)(Nc1cccc(-c2nc3cccnc3s2)c1)c1ccc2c(c1)CCCC2 | inactive
COc1ccc(-c2cc(C(F)(F)F)n3ncc(C(=O)NCC4CCCO4)c3n2)cc1 (stereo not drawn) | inactive
CC1(C(=O)Nc2cccc3ccccc23)CC1(Br)Br (stereo not drawn) | inactive
Cc1ccc(C(=O)N2N=C(c3ccc(Br)cc3)CC2c2ccccc2O)cc1 (stereo not drawn) | 42.3 µM (active)
COc1ccc(-n2c(NC(=O)c3ccco3)c(C#N)c3nc4ccccc4nc32)cc1 | inactive
O=C(O)c1ccc(/N=c2\oc3cc(O)ccc3cc2C(=O)NCc2ccccc2)cc1 | inactive
O=c1c2ccccc2[nH]c2ccccc12 | inactive
Nc1nc(N)c2cc(Sc3ccc(Cl)cc3)ccc2n1 | 35.5 µM (active)
O=C(COC(=O)/C=C/C(=O)OCC(=O)NC12CC3CC(CC(C3)C1)C2)NC12CC3CC(CC(C3)C1)C2 | 31.6 µM (active)
CC1(C)C/C(=N\NC(=S)Nc2ccccc2F)c2cc(O)ccc2O1 | inactive
COc1ccc(-c2[nH]c(-c3ccc(C)cc3)nc2SCC(=O)NCc2ccco2)cc1OC | inactive
CC(C)CC1C(=O)N(Cc2cn(CCC3OCCO3)nn2)CCS(=O)(=O)N1Cc1ccc(-c2ccc(F)cc2)cc1 (stereo not drawn) | 35.5 µM (active)
O=C(Nc1cc(Cl)ccc1O)C1CC(c2ccccc2O)=NO1 (stereo not drawn) | inactive
C=C1C(=O)O[C@@H]2C[C@@H](C)[C@@H]3C=CC(=O)[C@@]3(C)[C@@H](OC(C)=O)[C@H]12 | 8.91 µM (active)
O=C1C=C(N2CCCCC2)c2ccccc2C1=O | 18.9 µM (active)

Structure (SMILES) | Potency
CCOCCCn1c(=N)c(C(N)=S)cc2c(=O)n3cccc(C)c3nc21 | inactive
COCCNC(=O)/C(C#N)=C/c1c(N2CCN(C)CC2)nc2ccccn2c1=O | inactive
CC[C@]12c3[nH]c4ccccc4c3CCN1C(=O)C(CC(=O)NC/C=C(\C)CCC=C(C)C)C[C@@H]2C(=O)N1CCN(C(=O)c2ccco2)CC1 (stereo partly drawn) | 31.6 µM (active)
COc1cccc(/C=N/NC(=O)NC2CCCCC2)c1O | inactive
COc1ccccc1NC(=O)CN1CCN(CC(=O)Nc2ccc(Cl)c(C(F)(F)F)c2)CC1 | 44.7 µM (active)
COC(=O)C1=CN(Cc2ccccc2)C=C(C(=O)OC)C1c1cc(F)ccc1F | inactive
O=C(O)C1CCN(c2nc(-c3ccccc3)c3cc(Br)ccc3n2)CC1 | inactive
O=c1[nH]c(=O)c2nc(-c3ccc(Cl)cc3)cnc2[nH]1 | inactive
CCOC(=O)c1c(-c2ccc(Cl)cc2)csc1NC(=O)CNCc1ccco1 | inactive
O=C(O)c1ccc(OS(=O)(=O)c2cccc(C(F)(F)F)c2)cc1 | inactive
Cc1cccn2c(=O)c3cc(C(=O)NCc4ccco4)c(=N)n(C4CCCCC4)c3nc12 | inactive
COCC1CCCN(Cc2cn(-c3ccccc3F)nc2-c2cc(C)sc2C)C1 (stereo not drawn) | inactive
c1ccc(C2CC(c3cccs3)=NN2c2ccccc2)cc1 (stereo not drawn) | inactive
COc1ccccc1OCc1ccc(C(=O)Nc2ccccc2)cc1 | inactive
Fc1ccc(Br)cc1C1C=C(c2cccnc2)Nc2ncnn21 (stereo not drawn) | inactive
COc1ccc(S(=O)(=O)N2CCN(C(=O)c3cc4c(s3)CCCC4)CC2)cc1 | inactive
C=CCC[C@H](Cc1ccc(F)cc1)C(=O)OC[C@H](Cc1c[nH]c2ccccc12)NC(=O)[C@@H](CC=C)CC(=O)NCCO | 28.2 µM (active)
COc1ccc(-c2cc(=O)oc3c(O)c(O)ccc23)cc1 | inactive
Cc1cccc(NC(=O)c2nc[nH]c2C(=O)N[C@@H](C)c2ccccc2)c1 | 28.2 µM (active)
Cn1cccc1C1C=C(c2ccc(C(C)(C)C)cc2)Nc2ncnn21 (stereo not drawn) | inactive
Cc1ccccc1N1C(=O)C(Cc2ccc(F)cc2)S/C1=C(\C#N)C(N)=O (stereo not drawn) | inactive
Cc1ccc(/C=C2\CCC3=C2OC(N)=C(C#N)C3c2ccc(C)cc2)cc1 (stereo not drawn) | inactive
CCC(C)n1c(=N)c(C(=O)NC2CCCCC2)cc2c(=O)n3cc(C)ccc3nc21 (stereo not drawn) | inactive
O=C(C=Cc1ccccc1)CC(c1ccccc1)N1CCOCC1 (stereo not drawn) | 28.2 µM (active)
O=C(/C=C/c1cn(CC(O)CN2CCc3ccccc32)c2ccccc12)c1ccc(Br)cc1 (stereo not drawn) | inactive
Cc1nc(N)c(Br)c(C)c1Br | inactive

Structure (SMILES) | Potency
CC(C)c1cc(=O)oc2c3c4c(cc12)CCCN4CCC3 | inactive
O=C(CN(CCc1ccccc1)C(=O)c1csnn1)NCc1ccc(F)cc1 | inactive
COC(=O)C1=NN(c2ccc(C)cc2)C2C(=O)N(c3ccccc3OC)C(=O)C12 (stereo not drawn) | inactive
COC(=O)N1C(=O)[C@@](c2ccccc2)(C2CCCC2)N1C(=O)OC | 17.8 µM (active)
O=C(CSc1nnc2ccc(-c3ccccn3)nn12)Nc1cccc(F)c1 | inactive
O=C(COc1ccccc1F)NCc1ccc(-n2cccc2)cc1 | inactive
Cc1ccccc1C1N=C2Oc3ccccc3C=C2C(=O)N1 (stereo not drawn) | inactive
CCOc1ccc(N(C)S(=O)(=O)c2c[nH]cn2)cc1 | inactive
COC(=O)[C@@]1(Cc2ccc(F)cc2)[C@H]2c3cc(C(=O)N(C)C)n(Cc4ccc(C)o4)c3C[C@H]2CN1C(=O)c1ccccc1 | 35.5 µM (active)
O=C(Cc1ccccc1)Nc1ncccc1Cl | inactive
Cc1cc(=O)oc2cc3c(cc12)OCCN3 | inactive
CCCS(=O)(=O)N1CCN=C1SCc1ccc(C)cc1 | inactive
CNS(=O)(=O)c1ccc2c3c(cccc13)C(=O)N2C | inactive
O=C(Cc1cccs1)Nc1ccc(F)c(S(=O)(=O)N2CCOCC2)c1 | inactive
CCCCc1c(-c2ccc(Cl)cc2)ncn1CCc1ccccc1OC | 39.8 µM (active)
Cn1c(C(=O)N2CCN(C(=O)c3ccco3)CC2)cc2c(=O)n3ccccc3nc21 | inactive
Cc1ccc(N2CCN(S(=O)(=O)c3nnc(NC(=O)c4ccco4)s3)CC2)cc1 | inactive
CSCCC(NC(=O)COc1ccccc1)C(=O)NCCOc1ccccc1 (stereo not drawn) | inactive
O=C(c1ccccn1)N(c1ccccc1)C1(C(=O)NC2CCCCC2)CCCCC1 | inactive
CCCN1C2CCCC1CC(N=C(S)Nc1cccc(C)c1)C2 (stereo not drawn) | inactive
Cc1c(-c2cccc(NC(=O)c3ccco3)c2)nc2ncccn12 | inactive
Cc1c(CCC(=O)NC2CC2)c(=O)oc2cc(O)ccc12 | inactive
O=C(C[C@H]1C[C@H](C(=O)N2CCCCC2)[C@@]2(CCc3ccccc3)c3[nH]c4cc(-c5ccco5)ccc4c3CCN2C1=O)NCCN1CCOCC1 | 31.6 µM (active)
Cc1ccc(S(=O)(=O)NN=C2CCc3ccccc32)cc1 | inactive
C/C(=N\NC(=O)c1cc2ccccc2cc1O)c1ccc(C)o1 | inactive
Cc1[nH]c2ccccc2c1/C=C/c1nc2ccccc2c(=O)n1CCO | inactive

Structure (SMILES) | Potency
COC(=O)C1=CN(C2CC2)C=C(C(=O)OC)C1c1ccc(C(=O)OC)cc1 | inactive
CCOC(=O)c1cc2c(=O)n3ccccc3nc2n(CC2CCCO2)/c1=N\C(C)=O (stereo not drawn) | inactive
O=C(Nc1ccccc1)c1ncoc1-c1ccc(Cl)cc1 | inactive
O=C(O)COc1ccccc1/C=N/Nc1ccc(S(=O)(=O)Nc2ccc(Cl)cc2)cc1[N+](=O)[O-] | inactive
CC(C)C[C@H](NC(=O)c1[nH]cnc1C(=O)N1CCN(C(=O)OC(C)(C)C)CC1)C(=O)OCc1ccccc1 | 35.5 µM (active)
CCOCCCn1c(=N)c(C(=O)NC(C)c2ccccc2)cc2c(=O)n3cc(C)ccc3nc21 (stereo not drawn) | inactive
COCCN(C(=O)Cc1cccs1)C(C(=O)NCc1ccc(OC)cc1)c1ccc(C(C)C)cc1 (stereo not drawn) | 39.8 µM (active)
C=CCc1cc(/C=C2\C(=N)N3N=C(CC(=O)N4CCOCC4)SC3=NC2=O)cc(OC)c1O | inactive
CN(C)CC1CCC/C(=C\c2ccc(OC(=O)/C=C/c3ccccc3)cc2)C1=O (stereo not drawn) | 35.5 µM (active)
CN(C)Cc1ccccc1CNC(=O)c1cccc(S(=O)(=O)Nc2ccc3c(c2)OCO3)c1 | inactive
COc1ccc(CCC(C)NCCc2ccc(Cl)cc2Cl)cc1 (stereo not drawn) | 39.8 µM (active)
C=CCN=C(S)Nc1ccc(C(N)=O)cc1 | inactive
Cc1ccc(-c2cc(C(=O)OCC(=O)N(C)C3CCS(=O)(=O)C3)c3ccccc3n2)o1 (stereo not drawn) | inactive
CN(C)CCNc1nc2sc3c(c2c(=O)n1CCc1ccccc1)CCCCC3 | 22.4 µM (active)
N#Cc1c(-c2ccncc2)cc(-c2ccc(F)cc2)nc1N | inactive
Cc1nc(SCC(=O)Nc2nc3ccccc3s2)c(C#N)c(C)c1C | inactive
NC(=S)NN=Cc1nccc2c(C(F)(F)C(F)(F)C(F)(F)F)cccc12 | 1 µM (active)
S=C(Nc1ccc2nc(-c3ccccn3)c(-c3ccccn3)nc2c1)N1CCOCC1 | inactive
O=S(=O)(NCc1csc(-c2cccs2)n1)c1ccc(Cl)cc1 | inactive
O=C1OCCN1C(=O)[C@H]1[C@H](c2ccc(F)cc2)C(c2ccc(F)cc2)=NN1c1ccccc1 | inactive
COc1ccc2c(CNCCc3cccs3)c(C(=O)O)n(Cc3cccc(F)c3)c2c1 | 35.5 µM (active)
C[C@]12c3[nH]c4ccc(Cl)cc4c3CCN1C(=O)[C@@H](CC(=O)NCc1cccc(C(F)(F)F)c1)C[C@@H]2C(=O)N1CCCCC1 | 35.5 µM (active)
N#Cc1ccccc1Cn1cc(/C=C/[N+](=O)[O-])c2ccccc21 | 29.9 µM (active)
CCCc1[nH]c2ccc(C#N)cc2c1CCC | 35.5 µM (active)
CC1=NN(c2ccccc2)C(=O)C1/C=N/c1ccc(N(C)C)cc1 (stereo not drawn) | inactive
